# In PubChem BioAssay (NCATS):
# Where “and” joins values, the source holds several entries; their conditions need not be identical. Equal values may be shown once. Results filed as inconclusive are left out. Entries that show only a call come without a potency. Calls of active or inactive are those of the source. Unless noted, calls follow the shape of the full dose curve.
# Target: DNA dC->dU-editing enzyme APOBEC-3G (Homo sapiens) (UniProt Q9HC16)
# Assay: qHTS for inhibitors of Vif-A3G interactions: Validation (AID 588379; active = well fitted inhibition curve with a large enough effect)
# Conditions: Vif-A3G protein interaction assay; series mostly up to 46.1 µM
# In short: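 HeLa cells stably expressing Vif and A3G-eYFP, 700 cells/well, incubated overnight at 37 deg C, then exposed to compound overnight at 37 deg C. Inhibition of Vif-mediated degradation read as increased yellow fluorescence (Ex 488/Em 500-530) by laser-scanning cytometry.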
# DNA dC->dU-editing enzyme APOBEC-3G (Homo sapiens), sequence (Q9HC16 whole entry, looked up): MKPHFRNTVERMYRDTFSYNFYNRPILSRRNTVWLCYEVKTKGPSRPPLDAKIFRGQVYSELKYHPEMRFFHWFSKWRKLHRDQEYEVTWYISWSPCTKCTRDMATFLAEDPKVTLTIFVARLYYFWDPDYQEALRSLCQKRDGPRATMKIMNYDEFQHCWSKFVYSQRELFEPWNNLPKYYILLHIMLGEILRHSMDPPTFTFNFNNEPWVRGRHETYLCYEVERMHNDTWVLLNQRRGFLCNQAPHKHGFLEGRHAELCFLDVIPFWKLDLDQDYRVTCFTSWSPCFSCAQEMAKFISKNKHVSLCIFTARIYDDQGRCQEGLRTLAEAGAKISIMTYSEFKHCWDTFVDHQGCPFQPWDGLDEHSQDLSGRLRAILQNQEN
row,SMILES,outcome
1,COc1cc2c(cc1O)CC1c3c(cc(O)c(OC)c3-2)CCN1C (stereo not given),inactive
2,C[C@]12CC[C@H](O)CC1=CCC1C2CC[C@]2(C)C(=O)CC[C@@H]12 (stereo not given in full),inactive
3,C/C=C/c1ccc2c(c1)OCO2,inactive
4,COc1ccc2c(c1O)-c1c(OC)c(OC)cc3c1[C@H](C2)N(C)CC3,inactive

# Target: Estrogen receptor (Homo sapiens) (UniProt P03372)
# Assay: qHTS assay for small molecule antagonists of estrogen receptor alpha signaling (AID 588513; active = well fitted curve in the direction sought with a large enough effect in the signal ratio, with a control signal flat, not every such curve was filed as active; the % refers to the signal ratio)
# Conditions: ER-alpha-UAS-bla HEK293, beta-lactamase ratio, antagonist mode; series mostly up to 76.9 µM
# In short: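 ER-alpha-UAS-bla GripTite HEK 293 cells in medium with 2% charcoal/dextran-treated FBS were preincubated 4 h at 37 C, dosed with compound (1:2 titration), stimulated with 0.5nM 17-beta-estradiol for 18 h, then read by CCF4 beta-lactamase fluorescence.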
# Estrogen receptor (Homo sapiens), sequence (P03372 whole entry, looked up): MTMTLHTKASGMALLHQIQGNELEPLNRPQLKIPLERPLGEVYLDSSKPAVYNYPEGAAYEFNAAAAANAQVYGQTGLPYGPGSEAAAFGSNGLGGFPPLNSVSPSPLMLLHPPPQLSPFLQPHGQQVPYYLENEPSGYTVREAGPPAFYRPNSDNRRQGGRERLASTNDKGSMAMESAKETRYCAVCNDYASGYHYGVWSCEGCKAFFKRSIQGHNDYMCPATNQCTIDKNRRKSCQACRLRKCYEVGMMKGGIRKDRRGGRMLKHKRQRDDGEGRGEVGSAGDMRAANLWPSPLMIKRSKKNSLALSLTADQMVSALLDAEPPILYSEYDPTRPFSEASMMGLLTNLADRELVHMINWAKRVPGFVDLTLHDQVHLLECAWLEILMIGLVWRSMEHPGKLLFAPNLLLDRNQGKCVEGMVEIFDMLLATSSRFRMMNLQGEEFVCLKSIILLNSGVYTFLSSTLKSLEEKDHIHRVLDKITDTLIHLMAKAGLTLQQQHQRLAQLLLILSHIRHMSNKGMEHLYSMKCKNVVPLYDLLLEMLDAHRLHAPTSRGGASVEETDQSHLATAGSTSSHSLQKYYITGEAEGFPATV
row,SMILES,Potency
1,ClC1=C(Cl)C2(Cl)C3C4C=CC(C4)C3C1(Cl)C2(Cl)Cl (stereo not given),inactive
2,O=S1OCC2C(CO1)C1(Cl)C(Cl)=C(Cl)C2(Cl)C1(Cl)Cl (stereo not given),inactive
3,CNC(=O)O/N=C/C(C)(C)SC,inactive
4,CCNc1nc(Cl)nc(NC(C)C)n1,inactive
5,ClC1=C(Cl)C2(Cl)C3C(Cl)C=CC3C1(Cl)C2(Cl)Cl (stereo not given),inactive
6,ClC1=C(Cl)C2(Cl)C3C4CC(C5OC45)C3C1(Cl)C2(Cl)Cl (stereo not given),inactive
7,ClC(Cl)=C(c1ccc(Cl)cc1)c1ccc(Cl)cc1,inactive
8,CCc1cccc(CC)c1N(COC)C(=O)CCl,inactive
9,COP(=S)(OC)Oc1ccc([N+](=O)[O-])cc1,inactive

# Target: Estrogen receptor (Homo sapiens) (UniProt P03372)
# Assay: qHTS assay for small molecule agonists of estrogen receptor alpha signaling (AID 588514); also: nearly all actives have a fitted effect of over 70% in size; also: potency is read from the fitted curve at half-maximal effect
# Conditions: ER-alpha-UAS-bla HEK293, beta-lactamase ratio, 18 h; series mostly up to 76.8 µM
# In short: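 Cells were plated at 5000/well, incubated 4 hrs at 37 C, dosed with compound titration series, incubated 18 hrs at 37 C, loaded with CCF4 dye for 2 hrs at RT, then fluorescence was read.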
row,SMILES,Potency
1,O=S1OCC2C(CO1)C1(Cl)C(Cl)=C(Cl)C2(Cl)C1(Cl)Cl (stereo not given),1410 nM (active)
2,CNC(=O)O/N=C/C(C)(C)SC,inactive
3,CCNc1nc(Cl)nc(NC(C)C)n1,inactive
4,ClC(Cl)=C(c1ccc(Cl)cc1)c1ccc(Cl)cc1,inactive
5,COP(=S)(OC)Oc1ccc([N+](=O)[O-])cc1,inactive

# Target: Bile acid receptor (Homo sapiens) (UniProt Q96RI1)
# Assay: qHTS assay for small molecule antagonists of farnesoid X receptor signaling (AID 588526)
# Conditions: HEK293T FXR-UAS-bla, beta-lactamase ratio, antagonist mode; series mostly up to 76.7 µM
# In short: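 Concentration-response titrations were fitted to the Hill equation for half-maximal inhibition and maximal response, with data normalised to 50 uM chenodeoxycholic acid and DMSO control wells. Cells: FXR-UAS-bla HEK293T, dialyzed FBS.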
# Bile acid receptor (Homo sapiens), sequence (Q96RI1 whole entry, looked up): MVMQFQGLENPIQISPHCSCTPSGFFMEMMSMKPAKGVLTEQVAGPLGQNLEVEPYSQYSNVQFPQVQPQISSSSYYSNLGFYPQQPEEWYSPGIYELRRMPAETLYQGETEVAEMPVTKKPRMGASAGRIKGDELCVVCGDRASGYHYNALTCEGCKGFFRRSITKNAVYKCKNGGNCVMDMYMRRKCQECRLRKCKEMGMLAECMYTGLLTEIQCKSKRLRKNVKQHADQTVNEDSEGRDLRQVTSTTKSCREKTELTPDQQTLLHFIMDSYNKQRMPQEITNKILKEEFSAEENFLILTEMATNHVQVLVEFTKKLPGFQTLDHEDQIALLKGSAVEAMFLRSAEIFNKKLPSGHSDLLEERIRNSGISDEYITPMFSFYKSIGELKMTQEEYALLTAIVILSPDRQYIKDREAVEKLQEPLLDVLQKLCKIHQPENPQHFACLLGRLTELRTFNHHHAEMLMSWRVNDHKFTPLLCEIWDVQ
row,SMILES,outcome
1,CNC(=O)O/N=C/C(C)(C)SC,inactive
2,ClC(Cl)=C(c1ccc(Cl)cc1)c1ccc(Cl)cc1,inactive
3,CCc1cccc(CC)c1N(COC)C(=O)CCl,inactive
4,COP(=S)(OC)Oc1ccc([N+](=O)[O-])cc1,inactive

# Target: Bile acid receptor (Homo sapiens) (UniProt Q96RI1)
# Assay: qHTS assay for small molecule agonists of farnesoid X receptor signaling (AID 588527)
# Conditions: HEK293T FXR-UAS-bla, beta-lactamase ratio, 16 h; stronger effect = higher value
# In short: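 FXR-UAS-bla HEK293T, 10% dialyzed FBS; cpds up to 92 uM titration, 16 h 37 C; CCF4 dye 2 h RT; fluorescence. Normalized to chenodeoxycholic acid 100 uM (100%) and DMSO (0%); Hill fit gives EC50, efficacy.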
row,SMILES,activation
1,O=S1OCC2C(CO1)C1(Cl)C(Cl)=C(Cl)C2(Cl)C1(Cl)Cl (stereo not given),2.02% (inactive)
2,CNC(=O)O/N=C/C(C)(C)SC,1.35% (inactive) and 5.69% (inactive) and 1.03% (inactive)
3,ClC(Cl)=C(c1ccc(Cl)cc1)c1ccc(Cl)cc1,-9.46% (inactive)
4,CCc1cccc(CC)c1N(COC)C(=O)CCl,-2.1% (inactive)
5,COP(=S)(OC)Oc1ccc([N+](=O)[O-])cc1,0.0258% (inactive) and 2.38% (inactive)

# Target: Glucocorticoid receptor (Homo sapiens) (UniProt P04150)
# Assay: qHTS assay for small molecule agonists of glucocorticoid receptor signaling (AID 588532; active = well fitted curve in the direction sought with a large enough effect in the signal ratio, with a control signal flat; the % refers to the signal ratio)
# Conditions: HeLa MMTV-bla, beta-lactamase ratio, agonist, 18 h; stronger effect = higher value; percent of dexamethasone control, DMSO zero
# In short: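 Stimulation of a glucocorticoid response element-driven beta-lactamase gene was measured in HeLa cells. Responses were scaled between DMSO basal and 0.1 uM dexamethasone, then fitted for half-maximal stimulation.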
# Glucocorticoid receptor (Homo sapiens), sequence (P04150 whole entry, looked up): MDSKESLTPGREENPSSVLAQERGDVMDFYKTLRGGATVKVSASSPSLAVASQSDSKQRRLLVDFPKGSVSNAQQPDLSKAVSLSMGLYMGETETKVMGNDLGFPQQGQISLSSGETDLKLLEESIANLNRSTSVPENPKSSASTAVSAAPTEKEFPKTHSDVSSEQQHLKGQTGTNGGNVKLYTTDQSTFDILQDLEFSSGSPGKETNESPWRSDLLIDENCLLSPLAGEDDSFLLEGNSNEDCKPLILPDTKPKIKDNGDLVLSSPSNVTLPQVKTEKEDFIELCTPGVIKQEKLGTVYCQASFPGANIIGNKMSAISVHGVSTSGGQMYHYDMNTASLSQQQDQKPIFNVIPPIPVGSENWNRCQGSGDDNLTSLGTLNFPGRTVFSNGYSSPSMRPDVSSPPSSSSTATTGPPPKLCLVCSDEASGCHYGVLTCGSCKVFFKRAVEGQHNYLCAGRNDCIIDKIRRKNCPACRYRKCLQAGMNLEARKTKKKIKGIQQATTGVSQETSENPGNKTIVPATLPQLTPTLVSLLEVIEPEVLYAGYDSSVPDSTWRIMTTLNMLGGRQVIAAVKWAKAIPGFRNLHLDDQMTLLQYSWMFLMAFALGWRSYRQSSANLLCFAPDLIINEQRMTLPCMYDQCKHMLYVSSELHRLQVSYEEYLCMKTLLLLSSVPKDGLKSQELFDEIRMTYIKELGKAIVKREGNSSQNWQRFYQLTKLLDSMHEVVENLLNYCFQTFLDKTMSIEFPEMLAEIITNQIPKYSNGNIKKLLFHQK
row,SMILES,activation
1,O=C(O)COc1ccc(Cl)cc1Cl,-2.35% (inactive) [middle of 4 runs]
2,ClC1=C(Cl)C2(Cl)C3C4C=CC(C4)C3C1(Cl)C2(Cl)Cl (stereo not given),16.6% (inactive)
3,O=S1OCC2C(CO1)C1(Cl)C(Cl)=C(Cl)C2(Cl)C1(Cl)Cl (stereo not given),7.98% (inactive)
4,c1ccc(N=Nc2ccccc2)cc1,3.39% (inactive)
5,CCOCN(C(=O)CCl)c1c(C)cccc1CC,5.28% (inactive) and 1.08% (inactive)
6,CNC(=O)O/N=C/C(C)(C)SC,-4.75% (inactive) and -0.357% (inactive) and -10.4% (inactive)
7,CCNc1nc(Cl)nc(NC(C)C)n1,-2.38% (inactive) and -6.25% (inactive)
8,ClC1=C(Cl)C2(Cl)C3C(Cl)C=CC3C1(Cl)C2(Cl)Cl (stereo not given),0.68% (inactive)
9,ClC1=C(Cl)C2(Cl)C3C4CC(C5OC45)C3C1(Cl)C2(Cl)Cl (stereo not given),-5.87% (inactive)
10,ClC(Cl)=C(c1ccc(Cl)cc1)c1ccc(Cl)cc1,4.56% (inactive) and 6.94% (inactive) and 2.36% (inactive)
11,CCc1cccc(CC)c1N(COC)C(=O)CCl,0.967% (inactive) and -3.2% (inactive)

# Target: Glucocorticoid receptor (Homo sapiens) (UniProt P04150)
# Assay: qHTS assay for small molecule antagonists of glucocorticoid receptor signaling (AID 588533; active = well fitted inhibition curve with a large enough effect in the signal ratio, with a control signal flat, not every such curve was filed as active; the % refers to the signal ratio;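 also: cells stimulated with 2 nM dexamethasone as agonist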)
# Conditions: HeLa MMTV-bla, GRE beta-lactamase ratio, antagonist mode, 18 h; series mostly up to 76.8 µM
# In short: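 Antagonist-mode qHTS: compound titrations added to GRE-bla HeLa cells, then dexamethasone 2 nM final; 18 h, 37 C. CCF4 FRET fluorescence normalized to dexamethasone and DMSO; IC50 from Hill fit.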
row,SMILES,Potency
1,O=C(O)COc1ccc(Cl)cc1Cl,inactive
2,ClC1=C(Cl)C2(Cl)C3C4C=CC(C4)C3C1(Cl)C2(Cl)Cl (stereo not given),inactive
3,c1ccc(N=Nc2ccccc2)cc1,inactive
4,CNC(=O)O/N=C/C(C)(C)SC,inactive
5,CCNc1nc(Cl)nc(NC(C)C)n1,inactive
6,ClC1=C(Cl)C2(Cl)C3C(Cl)C=CC3C1(Cl)C2(Cl)Cl (stereo not given),inactive
7,ClC1=C(Cl)C2(Cl)C3C4CC(C5OC45)C3C1(Cl)C2(Cl)Cl (stereo not given),inactive
8,ClC(Cl)=C(c1ccc(Cl)cc1)c1ccc(Cl)cc1,inactive
9,C=CCc1ccc2c(c1)OCO2,inactive

# Target: Peroxisome proliferator-activated receptor delta (Homo sapiens) (UniProt Q03181)
# Assay: qHTS assay for small molecule agonists of peroxisome proliferator-activated receptor delta signaling (AID 588534)
# Conditions: HEK293T PPARdelta-UAS-bla, beta-lactamase ratio, 18 h; series mostly up to 76.7 µM
# In short: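 Fluorescence from CCF4 substrate cleavage by beta-lactamase reporter, read 2 hrs at RT, measured agonist activity. Compounds were tested with 18 hrs exposure at 37 C. Concentration-response data fitted to Hill equation.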
# Peroxisome proliferator-activated receptor delta (Homo sapiens), sequence (Q03181 whole entry, looked up): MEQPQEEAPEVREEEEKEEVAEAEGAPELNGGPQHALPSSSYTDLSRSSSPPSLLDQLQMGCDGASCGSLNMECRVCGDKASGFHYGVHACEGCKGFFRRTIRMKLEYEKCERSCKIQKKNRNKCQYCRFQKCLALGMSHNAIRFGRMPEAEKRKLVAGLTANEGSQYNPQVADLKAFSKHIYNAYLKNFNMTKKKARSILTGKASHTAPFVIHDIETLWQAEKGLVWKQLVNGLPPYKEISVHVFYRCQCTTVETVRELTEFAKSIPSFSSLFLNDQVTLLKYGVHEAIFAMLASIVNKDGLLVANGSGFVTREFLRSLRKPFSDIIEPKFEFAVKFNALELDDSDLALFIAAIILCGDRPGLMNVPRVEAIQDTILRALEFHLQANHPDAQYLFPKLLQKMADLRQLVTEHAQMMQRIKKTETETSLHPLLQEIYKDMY
row,SMILES,outcome
1,CNC(=O)O/N=C/C(C)(C)SC,inactive
2,CCNc1nc(Cl)nc(NC(C)C)n1,inactive
3,C=CCc1ccc(OC)cc1,inactive
4,ClC1=C(Cl)C2(Cl)C3C(Cl)C=CC3C1(Cl)C2(Cl)Cl (stereo not given),inactive
5,ClC1=C(Cl)C2(Cl)C3C4CC(C5OC45)C3C1(Cl)C2(Cl)Cl (stereo not given),inactive
6,ClC(Cl)=C(c1ccc(Cl)cc1)c1ccc(Cl)cc1,inactive
7,CCc1cccc(CC)c1N(COC)C(=O)CCl,inactive
8,COP(=S)(OC)Oc1ccc([N+](=O)[O-])cc1,inactive

# Test system: not listed separately
# Assay: qHTS assay for small molecule antagonists of peroxisome proliferator-activated receptor delta signaling (AID 588535);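 also: cells co-treated with a PPAR-delta agonist as stimulator during compound exposure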
# Conditions: HEK293T PPARd-UAS-bla, beta-lactamase FRET ratio, 18 h; 460 nm channel
# In short: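 Reporter: UAS-bla under PPAR-delta response element, HEK293T host. Medium: 2% charcoal/dextran FBS. Dosing: titration, 18 hrs, 37 C. Detection: CCF4, 2 hrs RT, 405 ex/460 and 530 em.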
row,SMILES,max response
1,CNC(=O)O/N=C/C(C)(C)SC,-48.7% and -22%
2,C=CCc1ccc(OC)cc1,-9.08%
3,ClC1=C(Cl)C2(Cl)C3C(Cl)C=CC3C1(Cl)C2(Cl)Cl (stereo not given),-19.5%
4,ClC(Cl)=C(c1ccc(Cl)cc1)c1ccc(Cl)cc1,6.36% and 34.1%
5,COP(=S)(OC)Oc1ccc([N+](=O)[O-])cc1,-15.9%
